Source: PubChem BioAssay
The source made the active and inactive calls.

test: E. coli DRC41 culture turbidity changes, primary screen, E. coli filamentation inducer project, strain DRC41, OD650, 48 h (AID 1152);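 also: E. coli MC1000 strain DRC41 lacking acrAB efflux pump and sulA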; conditions: E. coli DRC41 (acrAB sulA), higher = more signal, called active from +8 up or from −8 down

| Compound | z-score |
| --- | --- |
| COC1(C)CN(Cc2ccccc2Br)[C@H](/C=C/c2ccccc2)[C@H](Cc2ccccc2)O1 (stereo partly specified) | 1.16 (inactive) |
| CN(C)C(=O)[C@@]1(Cc2ccccc2N=[N+]=[N-])COC(c2ccc(OCCCO)cc2)=N1 | 1.92 (inactive) |
| CC(C)N1CC=CC23O[C@@H]4C=CCCOC(=O)C4[C@H]2C(=O)N(CCO)[C@@H]3C1=O (stereo partly specified) | 2.1 (inactive) |
| C=C[C@@H](C)[C@H](OC(=O)Nc1ccc(SC)cc1)c1ccc(OCCO)cc1 | -0.605 (inactive) |
| COC(=O)[C@@]1(Cc2ccc(OC)cc2)[C@H]2c3cc(C(=O)N(C)C)n(CCc4c[nH]c5ccc(O)cc45)c3C[C@H]2CN1C(=O)c1ccccc1 | -1.58 (inactive) |
| COc1cc2c(cc1OC)CN(C(=O)[C@H]1[C@@H]3C(=O)O[C@@H](c4ccccc4)[C@@H](c4ccccc4)N3[C@@H](c3ccc(OCCO)cc3)[C@]13C(=O)Nc1ccc(C#CCCO)cc13)CC2 | 0.0836 (inactive) |
| COc1cc(CO)cc(I)c1O[C@H]1C=C(C(=O)NCCO)C[C@@H](N(CC2CCCCC2)C(=O)c2ccc(C(F)(F)F)cc2)[C@@H]1O | 1.76 (inactive) |
| COC(=O)[C@@]1(Cc2ccc(F)cc2)[C@H]2c3cc(C(=O)N4CCCC4)n(CCc4c[nH]c5ccc(OC)cc45)c3C[C@H]2CN1C(=O)c1ccccc1 | -1.06 (inactive) |
| COCC(=C=CC[C@H](O)c1ccc(OCCO)cc1)C[C@H](O)COCc1ccccc1 | 1.19 (inactive) |
| CC=CC(O)C1C=CC2C(=O)N(C)C(=O)C2N1N1CCCCC1 (stereo unspecified) | -1.81 (inactive) |
| [N-]=[N+]=NCc1ccccc1C[C@]1(C(=O)NCC(O)CO)N=C(c2ccc(OCCCO)cc2)O[C@H]1c1ccccc1CN=[N+]=[N-] (stereo partly specified) | -0.0074 (inactive) |
| NCCCCCCNC(=O)[C@H]1C[C@H]2C(=O)N[C@@H](Cc3ccccc3)C(=O)N2[C@H]1c1ccc(O)cc1 | 1.42 (inactive) |
| CCCCC(=C=CC[C@@H](O)c1ccc(OCCO)cc1)C[C@@H](O)COCc1ccccc1 | 1.98 (inactive) |
| O=C(O)[C@]1(Cc2ccccc2)N=C(c2ccc(OCCCO)cc2)O[C@@H]1c1ccccc1 | 0.585 (inactive) |
| CC(C)C(=C=CC[C@@H](O)c1ccccc1OCCO)C[C@@H](O)COCc1ccccc1 | 1.6 (inactive) |
| O=C1O[C@@H](c2ccccc2)[C@@H](c2ccccc2)N2[C@@H](c3ccc(O)cc3)[C@]3(C(=O)Nc4ccccc43)[C@@H](C(=O)Nc3nc4ccccc4s3)[C@H]12 | -0.198 (inactive) |
| O=C(N1CCCCC1)[C@@]1(Cc2ccccc2)COC(c2ccc(OCCCO)cc2)=N1 | 0.436 (inactive) |
| CO[C@H]1O[C@H](CO)[C@@H](OC(=O)Nc2ccc(C(F)(F)F)cc2)[C@H](OC(=O)Nc2ccc3c(c2)OCO3)[C@H]1OC(=O)Nc1ccc2c(c1)OCO2 | -0.463 (inactive) |
| COc1cc(CO)cc(I)c1O[C@H]1C=C(C(=O)NCCO)C[C@@H](NCc2ccccc2F)[C@@H]1O | 1.96 (inactive) |
| CCCNC(=O)[C@@]1(c2ccc([N+](=O)[O-])cc2)CC(=O)N(C2CCCCC2)[C@@H]1c1ccc(CO)cc1I | -0.123 (inactive) |
| CCOC(=CC(=O)OC)CC(O)c1cccc(Cl)c1 (stereo unspecified) | 1.04 (inactive) |
| Cc1ccc(S[C@]2(C(=O)NC(C)C)CC(=O)N(Cc3ccccc3C(F)(F)F)[C@@H]2c2ccc(CO)cc2I)cc1 | 0.346 (inactive) |
| CO[C@H]1O[C@H](CO)[C@@H](OC(=O)c2ccc(Br)cc2)[C@@H]2OC(=O)[C@@H](Cc3ccc4ccccc4c3)C/C=C/C[C@H](Cc3ccc4ccccc4c3)C(=O)O[C@@H]12 | 0.689 (inactive) |
| COC(=O)[C@@]1(Cc2ccc(OC)cc2)[C@H]2c3cc(C(=O)N(C)C)n(Cc4nc5ccccc5[nH]4)c3C[C@H]2CN1C(=O)c1ccccc1 | -2.02 (inactive) |
| COCCCNC(=O)[C@]1(Cc2ccccc2N=[N+]=[N-])N=C(c2ccc(OCCCO)cc2)O[C@@H]1c1ccccc1N=[N+]=[N-] | -0.279 (inactive) |

test: small-molecule binders of probe aLefty1, primary screen, biochemical, small-molecule microarray, 635/667 nm fluorescence (AID 1153); conditions: higher = more signal;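 also: score merges spot fluorescence with signal-to-noise ratio from the scanned slide images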

| Compound | composite z-score |
| --- | --- |
| CC(C)C(=C=CC[C@H](O)c1ccc(OCCO)cc1)C[C@H](O)c1cc(Cl)cc(Cl)c1O | 0.121 |
| C=C(COC)/C(=C/C[C@@H](OC(=O)c1ccncc1)c1ccc(OCCO)cc1)c1cnc2ccccc2c1 | 0.497 |
| CC(C)CN1C(=O)[C@@]2(c3ccc([N+](=O)[O-])cc3)CC(=O)N(CC34CC5CC(CC(C5)C3)C4)[C@@H]2c2ccc(CO)cc21 | 0.129 |
| C=C(CCCC)/C(=C/C[C@@H](OC(C)=O)c1ccc(CO)o1)c1cc(C(=O)OC)ccc1OC | -0.0011 |
| C=C(C(=O)CC[C@H](OC(=O)c1cccnc1)c1ccc(CO)o1)C(C)C | 0.333 |
| CCOc1cc(C(O)C2C=CC3C(=O)N(C4CCCCC4)C(=O)C3N2Nc2ccc(OC)cc2)ccc1O (stereo unspecified) | 0.666 |
| CN(C)CCCNC(=O)[C@@H]1c2ccccc2C(=O)N(CC23CC4CC(CC(C4)C2)C3)[C@H]1c1ccc(CO)cc1 | -0.262 |
| NC(=O)N1C(=O)C2C(C1=O)C1C=C(CCCO)C2C(c2cccs2)N1Cc1cc2c(cc1Br)OCO2 (stereo unspecified) | 0.254 |
| [N-]=[N+]=NCc1ccccc1[C@H]1OC(c2ccc(OCCCO)cc2)=N[C@@]1(CCS(=O)(=O)c1ccccc1)C(N)=O | 0.345 |
| CC(C)(C)OC(=O)CC[C@]1(C(=O)O)N=C(c2ccc(OCCCO)cc2)O[C@H]1c1ccccc1 | -0.362 |
| COc1ccc([Si](C)(C)[C@@H]2[C@@H](CCO)O[C@]3(C(=O)N(Cc4cccc(N5C(=O)c6cccc7cccc5c67)c4)c4ccccc43)[C@H]2C)cc1 | 0.0449 |
| COC1(C)CN(Cc2ccccc2Br)[C@H](/C=C/c2ccccc2)[C@H](Cc2ccccc2)O1 (stereo partly specified) | -0.31 |
| CN(C)C(=O)[C@@]1(Cc2ccccc2N=[N+]=[N-])COC(c2ccc(OCCCO)cc2)=N1 | -0.781 |
| CC(C)N1CC=CC23O[C@@H]4C=CCCOC(=O)C4[C@H]2C(=O)N(CCO)[C@@H]3C1=O (stereo partly specified) | -0.357 |
| C=C[C@@H](C)[C@H](OC(=O)Nc1ccc(SC)cc1)c1ccc(OCCO)cc1 | -0.33 |
| COC(=O)[C@@]1(Cc2ccc(OC)cc2)[C@H]2c3cc(C(=O)N(C)C)n(CCc4c[nH]c5ccc(O)cc45)c3C[C@H]2CN1C(=O)c1ccccc1 | 0.825 |
| COc1cc2c(cc1OC)CN(C(=O)[C@H]1[C@@H]3C(=O)O[C@@H](c4ccccc4)[C@@H](c4ccccc4)N3[C@@H](c3ccc(OCCO)cc3)[C@]13C(=O)Nc1ccc(C#CCCO)cc13)CC2 | 0.433 |
| COc1cc(CO)cc(I)c1O[C@H]1C=C(C(=O)NCCO)C[C@@H](N(CC2CCCCC2)C(=O)c2ccc(C(F)(F)F)cc2)[C@@H]1O | -0.0547 |

| Compound | composite z-score |
| --- | --- |
| COC(=O)[C@@]1(Cc2ccc(F)cc2)[C@H]2c3cc(C(=O)N4CCCC4)n(CCc4c[nH]c5ccc(OC)cc45)c3C[C@H]2CN1C(=O)c1ccccc1 | 1.97 |
| COCC(=C=CC[C@H](O)c1ccc(OCCO)cc1)C[C@H](O)COCc1ccccc1 | 0.179 |
| CC=CC(O)C1C=CC2C(=O)N(C)C(=O)C2N1N1CCCCC1 (stereo unspecified) | -0.0359 |
| [N-]=[N+]=NCc1ccccc1C[C@]1(C(=O)NCC(O)CO)N=C(c2ccc(OCCCO)cc2)O[C@H]1c1ccccc1CN=[N+]=[N-] (stereo partly specified) | 0.865 |
| NCCCCCCNC(=O)[C@H]1C[C@H]2C(=O)N[C@@H](Cc3ccccc3)C(=O)N2[C@H]1c1ccc(O)cc1 | -0.0094 |
| CCCCC(=C=CC[C@@H](O)c1ccc(OCCO)cc1)C[C@@H](O)COCc1ccccc1 | 0.596 |
| O=C(O)[C@]1(Cc2ccccc2)N=C(c2ccc(OCCCO)cc2)O[C@@H]1c1ccccc1 | 0.104 |
| CC(C)C(=C=CC[C@@H](O)c1ccccc1OCCO)C[C@@H](O)COCc1ccccc1 | -0.103 |
| O=C1O[C@@H](c2ccccc2)[C@@H](c2ccccc2)N2[C@@H](c3ccc(O)cc3)[C@]3(C(=O)Nc4ccccc43)[C@@H](C(=O)Nc3nc4ccccc4s3)[C@H]12 | -0.209 |
| O=C(N1CCCCC1)[C@@]1(Cc2ccccc2)COC(c2ccc(OCCCO)cc2)=N1 | 0.461 |
| CO[C@H]1O[C@H](CO)[C@@H](OC(=O)Nc2ccc(C(F)(F)F)cc2)[C@H](OC(=O)Nc2ccc3c(c2)OCO3)[C@H]1OC(=O)Nc1ccc2c(c1)OCO2 | 0.662 |
| COc1cc(CO)cc(I)c1O[C@H]1C=C(C(=O)NCCO)C[C@@H](NCc2ccccc2F)[C@@H]1O | -0.117 |
| CCCNC(=O)[C@@]1(c2ccc([N+](=O)[O-])cc2)CC(=O)N(C2CCCCC2)[C@@H]1c1ccc(CO)cc1I | 0.317 |
| CCOC(=CC(=O)OC)CC(O)c1cccc(Cl)c1 (stereo unspecified) | -0.494 |
| Cc1ccc(S[C@]2(C(=O)NC(C)C)CC(=O)N(Cc3ccccc3C(F)(F)F)[C@@H]2c2ccc(CO)cc2I)cc1 | 0.135 |
| CO[C@H]1O[C@H](CO)[C@@H](OC(=O)c2ccc(Br)cc2)[C@@H]2OC(=O)[C@@H](Cc3ccc4ccccc4c3)C/C=C/C[C@H](Cc3ccc4ccccc4c3)C(=O)O[C@@H]12 | -0.113 |
| COC(=O)[C@@]1(Cc2ccc(OC)cc2)[C@H]2c3cc(C(=O)N(C)C)n(Cc4nc5ccccc5[nH]4)c3C[C@H]2CN1C(=O)c1ccccc1 | 0.905 |
| COCCCNC(=O)[C@]1(Cc2ccccc2N=[N+]=[N-])N=C(c2ccc(OCCCO)cc2)O[C@@H]1c1ccccc1N=[N+]=[N-] | 0.616 |
